Source: article PMC5836133, “The intracellular immune receptor Rx1 regulates the DNA-binding activity of a Golden2-like transcription factor”
Whole data set: some 16,000 sequences, median “e-score” near -0.044, cut for the highest 2% near 0.38. For the sample, the highest values were picked, then their nearest neighbours and some sequences at random.

Biological target: T1, GST-NbGlk1(82-244) (Nicotiana benthamiana)
T1 chain: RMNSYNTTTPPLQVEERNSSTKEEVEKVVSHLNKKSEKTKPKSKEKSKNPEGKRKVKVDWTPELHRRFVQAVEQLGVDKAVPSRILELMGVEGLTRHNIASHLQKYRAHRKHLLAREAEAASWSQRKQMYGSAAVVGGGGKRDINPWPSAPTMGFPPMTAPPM
Test: protein-binding microarray; NbGlk1 is a Golden2-like transcription factor of Nicotiana benthamiana; high values mean tight binding
Conditions: protein: recombinant; tags: GST (pTH6838); dsDNA, one strand shown

Sequence	binding signal
AAAATCTG	0.478 ± 0.0028 E-score
AATCCCCT	0.2621 ± 0.00234 E-score
AGCGATTC	0.253 ± 0.0595 E-score
CAATCAGA	0.206 ± 0.101 E-score
AGATTTCG	0.4861 ± 0.00274 E-score
CACTGATA	0.208 ± 0.181 E-score
ACTTAGAT	0.257 ± 0.118 E-score
ATCTTGAC	0.272 ± 0.0538 E-score
AAAATAAA	0.218 ± 0.15 E-score
AAATTTCG	0.332 ± 0.0714 E-score
ACAAAATC	0.4578 ± 0.00327 E-score
AATCTAGC	0.404 ± 0.00637 E-score
ATTCTCCC	0.255 ± 0.0215 E-score
CAGATCTA	0.249 ± 0.0194 E-score
ATTCCCGG	0.283 ± 0.0331 E-score
ATCTCACA	0.289 ± 0.0836 E-score
AATCTTTA	0.352 ± 0.0119 E-score
ATTTCCAA	0.36 ± 0.0335 E-score
ATATGGAA	0.219 ± 0.0165 E-score
AATCAACG	0.247 ± 0.00961 E-score
AATCCGGA	0.42 ± 0.0333 E-score
ACAATCTG	0.404 ± 0.0106 E-score

Sequence	binding signal
CAAATATC	0.375 ± 0.0172 E-score
AACTAGAT	0.208 ± 0.0834 E-score
ATACAAAA	0.251 ± 0.0113 E-score
ATCTAATC	0.331 ± 0.07 E-score
ATCTGTTA	0.295 ± 0.102 E-score
AAATTACC	0.252 ± 0.0504 E-score
ATTGCGTC	0.2709 ± 0.000439 E-score
ATATCTTA	0.408 ± 0.0113 E-score
AGAGATAC	0.222 ± 0.0223 E-score
AGGAGATC	0.382 ± 0.00924 E-score
CACACAGA	0.201 ± 0.0131 E-score
ATCCGTTG	0.233 ± 0.0162 E-score
ATAGATTC	0.437 ± 0.0195 E-score
AATTATAA	0.243 ± 0.0945 E-score
ATTTTGGG	0.2605 ± 0.000343 E-score
AATCCATG	0.381 ± 0.0124 E-score
AATATGAT	0.222 ± 0.00614 E-score
ATATACGA	0.236 ± 0.0113 E-score
CAATCTTA	0.304 ± 0.0126 E-score
ACGATTCT	0.362 ± 0.0226 E-score
ACTCGTAA	0.247 ± 0.062 E-score
CAAATCTG	0.43 ± 0.00733 E-score

Sequence	binding signal
ATTTCGGA	0.309 ± 0.0179 E-score
ACCCAGAT	0.247 ± 0.0788 E-score
AGCGCAAT	0.303 ± 0.0261 E-score
ATACGCAT	0.204 ± 0.0532 E-score
ATTCGCGA	0.318 ± 0.058 E-score
ATTTCATG	0.332 ± 0.0188 E-score
ACATGGAT	0.276 ± 0.0921 E-score
ATTTTAGA	0.221 ± 0.0235 E-score
ATTTCGTA	0.399 ± 0.0199 E-score
AAGATTAC	0.454 ± 0.0269 E-score
AATATAGA	0.271 ± 0.00595 E-score
ATGCAATC	0.4516 ± 0.0024 E-score
AGTGAAAT	0.208 ± 0.0317 E-score
AATTATCC	0.204 ± 0.00884 E-score
CAAAATCG	0.386 ± 0.0304 E-score
AAATCAGG	0.365 ± 0.0118 E-score
ATATCGTG	0.348 ± 0.0162 E-score
AGATTTTG	0.4649 ± 0.003 E-score
ATTGCAGA	0.253 ± 0.0406 E-score
AACCAGAT	0.301 ± 0.00304 E-score
AATCCAAA	0.4128 ± 0.00044 E-score
ATTGCAAA	0.212 ± 0.0169 E-score

Sequence	binding signal
ATTTGCCA	0.358 ± 0.051 E-score
AGAAATCC	0.464 ± 0.00886 E-score
AGAATCAC	0.373 ± 0.0542 E-score
ATGATTAC	0.302 ± 0.0176 E-score
ACCTAGAT	0.291 ± 0.0209 E-score
AATCCATA	0.3787 ± 0.000904 E-score
AATCATGT	0.304 ± 0.0651 E-score
AATCGGAT	0.357 ± 0.0422 E-score
AGATACGA	0.332 ± 0.0469 E-score
AGATTGTC	0.3936 ± 0.00333 E-score
ACCGTATC	0.274 ± 0.0523 E-score
ACGAGAAT	0.31 ± 0.0433 E-score
AGATATAA	0.208 ± 0.0225 E-score
AGATCTAA	0.303 ± 0.0304 E-score
ACGATTCC	0.4 ± 0.0168 E-score
ATCCCAAG	0.206 ± 0.0761 E-score
ATCTCTAA	0.216 ± 0.0218 E-score
ATATCCAA	0.407 ± 0.00723 E-score
ATATATCC	0.262 ± 0.0686 E-score
AATATCCC	0.339 ± 0.0252 E-score
